The results in this text go back to PubChem BioAssay (EPA / NIEHS).

The term AC50 denotes the concentration at which the activity in the assay is half-maximal.

Results filed as inconclusive are left out. Some structures have more than one record in an assay (separate samples or runs), and their calls can disagree. Activity calls are given as the source filed them. The calls were made as follows: active = hit-call score of the fitted dose curve at least 0.9, where 1 is the maximum; inconclusive = response in the unintended direction; inactive = score below 0.9.

Sequence of Luciferin 4-monooxygenase (Photinus pyralis) (P08659 whole entry, looked up): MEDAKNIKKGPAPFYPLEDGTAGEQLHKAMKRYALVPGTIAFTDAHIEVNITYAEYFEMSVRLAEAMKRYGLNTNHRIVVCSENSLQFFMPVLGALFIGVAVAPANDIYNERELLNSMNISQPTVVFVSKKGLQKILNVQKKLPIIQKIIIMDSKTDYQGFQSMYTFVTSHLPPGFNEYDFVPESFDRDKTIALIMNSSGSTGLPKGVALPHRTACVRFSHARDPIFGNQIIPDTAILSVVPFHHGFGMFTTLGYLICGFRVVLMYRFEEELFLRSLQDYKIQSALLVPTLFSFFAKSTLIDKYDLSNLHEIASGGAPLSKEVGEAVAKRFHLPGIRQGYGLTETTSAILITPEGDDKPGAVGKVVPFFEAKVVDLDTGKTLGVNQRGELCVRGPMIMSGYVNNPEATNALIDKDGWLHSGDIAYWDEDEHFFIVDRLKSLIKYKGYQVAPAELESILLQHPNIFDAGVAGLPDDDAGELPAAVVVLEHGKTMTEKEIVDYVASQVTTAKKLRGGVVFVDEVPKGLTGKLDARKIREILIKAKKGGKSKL

This assay deals with Luciferin 4-monooxygenase (Photinus pyralis) (UniProt P08659). Kind of assay: CCTE_Simmons_QuantiLum_inhib_2: CCTE's Firefly Luciferase Inhibition Assay, Simmons Lab (AID 2283767).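 As to AC50: potency for inhibitors that lower luciferase luminescence relative to DMSO.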 On the procedure:
CCTE_Simmons_QuantiLum_inhib_2 is a biochemical, single-readout assay that uses purified luciferase enzyme in a cell-free assay.Measurements were taken 0.5 hour after chemical dosing in a 384-well plate.CCTE_Simmons_QuantiLum_inhib_2 is the assay component measured from the CCTE_Simmons_QuantiLum_inhib_2 assay. It is designed to make measurements of enzyme activity, a form of enzyme reporter, as detected with bioluminescence signals by Luciferase-coupled Quantilum levels technology. This is a secondary assay to CCTE_Simmons_AUR_TPO to evaluate nonspecific enzyme inhibition.Data from the assay component CCTE_Simmons_QuantiLum_inhib_2 was analyzed at the endpoint, CCTE_Simmons_QuantiLum_inhib_2, in the positive analysis fitting direction relative to DMSO as the negative control and baseline of activity. Using a type of enzyme reporter, measures of enzyme activity for loss-of-signal activity can be used to understand inhibition of firefly luciferase. This is an assay endpoint to indicate nonspecific protein inhibition for comparison to aeid 1508 for thyroperoxidase inhibition. To generalize the intended target to other relatable targets, this assay endpoint is annotated to the oxidoreductase intended target family, where the subfamily is monooxygenase.
Quanti-Lum recombinant luciferase (Promega; Madison, Wisconsin) was diluted to 76.9 ng/ml with 200mM potassium phosphate buffer supplemented with 1 mg/ml bovine serum albumin and 65ul (5ng recombinant luciferase) per well was dispensed into opaque, white 384-well plates (Greiner, BioExpress) using an automated liquid handler (BioTek MicroFlo) with a plastic 5 ul tubing cassette. Test compounds were administered using the HDRT as described earlier to achieve a 0.5% final DMSO concentration. Microplates were incubated at 37C in the dark for 30min to mimic the AUR-TPO assay conditions. Luciferase detection reagent (25 ul per well; 9.2 mM dithiothreitol, 75uM Coenzyme A, 147uM dATP, 150uM D-luciferin, 8.9 mM Tricine, 297uM (MgCO3)4.Mg(OH)2.5H20, 742uM MgSO4, 27.8uM EDTA, pH 7.8, final assay concentrations) was then added using a BMG Clariostar plate reader equipped with syringe injectors (BMG LabTech; GmbH). Plates were read using a kinetic luminescence protocol (top read) whereby each well was individually injected with luciferase detection reagent immediately prior to measurement. Three biological replicates of technical singles were run for every chemical concentration tested. A titrated range of LUCINH2 served as a positive control on each plate of the luciferase inhibition screening assay. Test chemicals were administered as a titrated series of 8 concentrations from 5 nM up to 87.5 uM [final] for 30 minutes prior to single endpoint detection. Dimethylsulfoxide [DMSO] was used as the vehicle control. Luciferase Inhibitor I [2-(5-(2-Methoxyphenyl)-1,2,4-oxadiazol-3-yl)pyridine] was used as the positive control and was administered as a titrated series of 8 concentrations from 1 nM up to 100 uM [final].
Consider `O=C(O)CS`, for which the compound was called inactive. `c1ccc2scnc2c1`: the AC50 was 31.7 µM (active) and the compound was called inactive. Take `C[C@]12CC[C@@H]3c4ccc(O)cc4CC[C@H]3[C@@H]1CC[C@@H]2O`: the outcome was inactive.

For the compound `NC(N)=S`, the AC50 was 10.4 µM (active) and the compound was called inactive. Consider `CC(=O)Nc1cc(S(=O)(=O)O)cc2cc(S(=O)(=O)O)c(N=Nc3ccccc3)c(O)c12`, for which the AC50 is 21.2 µM (active). As for `CC(=O)OC/C=C(C)/C=C/C=C(C)/C=C/C1=C(C)CCCC1(C)C`, the call was inactive.

With `CC1=CCC(=C(C)C)CC1`, the outcome was inactive.

With `CCCCCCCCCCCCOCCOS(=O)(=O)O`, the call was inactive. Still for that read-out and setting: with `COc1ccccc1O` the entry was “inactive”.

In the case of `O=Cc1ccccc1O`, the outcome was inactive. `O=C(c1ccc(OCCN2CCCCC2)cc1)c1c(-c2ccc(O)cc2)sc2cc(O)ccc12`: the outcome was inactive.

With `O=C1OC2(c3ccc(O)cc3Oc3cc(O)ccc32)c2ccccc21`, the compound was called inactive. In the case of `O=c1cc[nH]cc1`, the compound was classed as inactive. For the compound `CCCc1ccc(N)cc1`, the compound was called inactive.

In the case of `CCCc1ccc(O)cc1`, the compound was classed as inactive. Same read-out and setting: with `CCCCCCCCOC(=O)c1ccc(O)cc1` the entry was “inactive”; with `CCCCCCCCCCCCS`, “inactive”. Regarding `O=c1cc(-c2ccc(O)cc2)oc2cc(O)cc(O)c12`, the AC50 is 7.35 µM (active).

Take `CN(C)C(=O)Nc1ccccc1`: the compound was classed as inactive. For the compound `Cc1cccc(O)c1`, the compound was classed as inactive. Still for that read-out and setting: with `C#C[C@]1(O)CC[C@H]2[C@@H]3CCc4cc(O)ccc4[C@H]3CC[C@@]21C` the entry was “inactive”. With `CCCCCCOc1ccc(O)cc1`, the AC50 is 53.8 µM (active). Still for that read-out and setting: with `CCc1cccc(O)c1` the figure was 55.2 µM (active).

As for `CCCCC/C=C\C=C\C(=O)OCC`, the call was inactive. For the compound `CN1CCc2cccc3c2[C@H]1Cc1ccc(O)c(O)c1-3`, the AC50 was 12.5 µM (active). On the same count and under the same terms, with `[O-]/[N+](=N\O)c1ccccc1` the figure was 31.7 µM (active). With `CCC(C)(C)C1CCC(=O)CC1`, the compound was classed as inactive. Still for that read-out and setting: with `CC(C)(C)c1cccc(O)c1` the entry was “inactive”; with `O=C(O)C1=NN(c2ccc(S(=O)(=O)O)cc2)C(=O)C1`, “inactive”; with `CC/C(=C(\c1ccccc1)c1ccc(OCCN(C)C)cc1)c1ccccc1`, “inactive”.
